Test results taken from PubChem BioAssay AID1159580 (chemical genetic matrix, 2015).
Several values for one entry are separate records, joined by “and”; a condition that tells them apart may be missing. Identical values can stand only once. Hit rate of the full screen: of about 5,500 compounds, about 2,000 (36%) were called active. About 18% were inconclusive and are not listed. Rule as the data show it: active = normalized growth mostly below about 0.91 (no sharp cut-off); inconclusive = no clear call, values can overlap the other calls; inactive = mostly above about 0.92. The list shows a part of the results.

Assay: chemical genetic growth profiling, strain panel (AID 1159580);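 also: tested at 20 µM; growth read once vehicle control cultures reached saturation at 30 °C; 1 = growth at the plate median or of vehicle wells; lower values mean less growth of the strain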
Conditions: S. cerevisiae deletion strains, growth OD

Measured: normalized growth

O=C(NCO)c1cccnc1
inactive: locus YAL013W, strain DEP1, hits give low values 0.99 | locus YAL021C, strain ccr4, hits give low values 1.02 | locus YAL026C, strain drs2, hits give low values 1.01 | locus YAL030W, strain snc1, hits give low values 1.01 | locus YBL061C, strain skt5, hits give low values 1.01 | locus YBR009C, strain hhf1, hits give low values 0.998 | locus YBR021W, strain FUR4, hits give low values 1.04 | locus YBR023C, strain chs3, hits give low values 1 | locus YBR171W, strain sec66, hits give low values 1.03 | locus YBR229C, strain ROT2, hits give low values 0.997 | locus YBR231C, strain swc5, hits give low values 1 | locus YBR279W, strain paf1, hits give low values 1.01 | locus YCL011C, strain gbp2, hits give low values 1.01 | locus YCL016C, strain dcc1, hits give low values 1.01 | locus YCL029C, strain bik1, hits give low values 0.971 | locus YCL061C, strain MRC1, hits give low values 0.999 | locus YCL069W, strain vba3, hits give low values 1 | locus YCR088W, strain abp1, hits give low values 1 | locus YDL005C, strain med2, hits give low values 1 | locus YDL035C, strain GPR1, hits give low values 0.985 | locus YDL040C, strain nat1, hits give low values 1.01 | locus YDL074C, strain BRE1, hits give low values 1 | locus YDL101C, strain DUN1, hits give low values 0.99 | locus YDL134C, strain PPH21, hits give low values 0.988 | locus YDL185W, strain tfp1, hits give low values 1.01 | locus YDL192W, strain arf1, hits give low values 0.987 | locus YDR001C, strain nth1, hits give low values 1 | locus YDR069C, strain doa4, hits give low values 0.999 | locus YDR101C, strain arx1, hits give low values 0.991 | locus YDR137W, strain rgp1, hits give low values 1.02 | locus YDR150W, strain NUM1, hits give low values 0.98 | locus YDR159W, strain sac3, hits give low values 1 | locus YDR162C, strain NBP2, hits give low values 1 | locus YDR195W, strain ref2 0.993 | locus YDR297W, strain sur2, hits give low values 1.01 | locus YDR318W, strain mcm21, hits give low values 0.978 | locus YDR334W, strain swr1, hits give low values 1.01 | locus YDR335W, strain msn5, hits give low values 1.01 | locus YDR388W, hits give low values 0.989 | locus YDR392W, strain spt3, hits give low values 0.893 | locus YDR502C, strain sam2, hits give low values 0.996 | locus YEL003W, strain gim4, hits give low values 1.01 | locus YEL037C, strain rad23, hits give low values 1.02 | locus YEL061C, strain CIN8 (second series), hits give low values 1.01 | locus YEL061C, strain CIN8, hits give low values 0.996 | locus YER015W, strain faa2, hits give low values 1 | locus YER016W, strain bim1, hits give low values 1.01 | locus YER110C, hits give low values 0.97 | locus YER111C, strain swi4, hits give low values 1 | locus YER155C, strain BEM2 (second series), hits give low values 1.01 | locus YER155C, strain BEM2, hits give low values 0.996 | locus YER167W, strain BCK2, hits give low values 0.982 | locus YFR010W, strain ubp6, hits give low values 1.01 | locus YGL078C, strain dbp3, hits give low values 0.979 | locus YGL086W, strain mad1, hits give low values 0.983 | locus YGL167C, strain pmr1, hits give low values 1.01 | locus YGL173C, strain kem1, hits give low values 1.01 | locus YGL227W, strain vid30, hits give low values 1 | locus YGL240W, strain doc1, hits give low values 0.988 | locus YGL248W, strain PDE1, hits give low values 0.994 | locus YGL253W, strain hxk2, hits give low values 1.01 | locus YGR078C, strain PAC10, hits give low values 0.995 | locus YGR135W, strain pre9, hits give low values 1.02 | locus YGR229C, strain SMI1, hits give low values 1.01 | locus YGR252W, strain gcn5, hits give low values 1.01 | locus YHR013C, strain ard1, hits give low values 0.984 | locus YHR027C, strain rpn1, hits give low values 1.01 | locus YHR030C, strain SLT2, hits give low values 0.984 and 0.995 | locus YHR079C, strain IRE1 (second series), hits give low values 0.989 | locus YHR079C, strain IRE1, hits give low values 0.992 | locus YHR094C, strain hxt1, hits give low values 0.982 | locus YHR129C, strain ARP1, hits give low values 0.994 | locus YHR142W, strain chs7, hits give low values 1.02 | locus YHR200W, strain rpn10, hits give low values 0.981 | locus YIL066C, strain RNR3, hits give low values 0.98 | locus YIL073C, strain SPO22, hits give low values 0.894 | locus YIL125W, strain kgd1, hits give low values 0.975 | locus YIR030C, strain dcg1, hits give low values 0.992 | locus YJL092W, strain hpr5, hits give low values 1.01 | locus YJL095W, strain BCK1 (second series), hits give low values 1 | locus YJL095W, strain BCK1, hits give low values 1.01 and 0.998 | locus YJL115W, strain asf1, hits give low values 1 | locus YJL129C, strain trk1, hits give low values 1.01 | locus YJL134W, strain LCB3, hits give low values 0.988 | locus YJL154C, strain vps35, hits give low values 1 | locus YJL164C, strain tpk1, hits give low values 0.998 | locus YJL166W, strain qcr8, hits give low values 1.01 | locus YJL168C, strain set2, hits give low values 0.982 | locus YJL187C, strain SWE1 (second series), hits give low values 0.982 | locus YJL187C, strain SWE1, hits give low values 1 | locus YJR043C, strain POL32, hits give low values 0.983 | locus YJR066W, strain TOR1, hits give low values 0.906
